Assay outcomes as filed in PubChem BioAssay.
KB-3-1 tox: KB-3-1 parental cell cytotoxicity. KB-3-1 viability, CellTiter-Glo ATP luminescence, 72 h. Potency, µM (titrated, usually from 46.1 µM), hits mostly cytotoxic. 400,000 compounds, 1.4% hits. AID 1347075; also: nearly all actives have a fitted effect of over 60% in size
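Viability of parental KB-3-1 cells, measured by CellTiter-Glo luminescence, followed a 72 h incubation at 37 °C with pinned compounds in phenol-red-free DMEM containing 10% FBS.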
HT1080 IDH1KD tx: toxicity to HT-1080 IDH1 knockdown cells (counter line); HT-1080 IDH1 knockdown viability, ATP luminescence, 48 h; Potency, µM (series often up to 46.1 µM), without a hit: at the highest dose activity, negative = toxicity, hits mostly cytotoxic; 360,000 compounds, 2% hits; AID 686971;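 also: 0% = DMSO wells and -100% = cell-free medium wells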
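Cytotoxicity counter-line: IDH1KD HT-1080, 48 h, CellTiter-Glo. Curves classed by r2, magnitude and activity.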
TDP1 cell CPT: growth inhibition of DT40 Tdp1-/-;hTDP1 cells with camptothecin (screen for TDP1 inhibitors) | chicken DT40 Tdp1-/-;hTDP1 cells + 20 nM CPT, ATP luminescence, 48 h | Potency, µM (series often up to 46.2 µM), for the others: at the highest dose activity change, negative = growth inhibition, hits mostly inhibitors | 420,000 compounds, 12% hits | AID 686979; also: nearly all actives have a fitted effect of over 55% in size
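Chicken DT40 Tdp1-/- cells stably complemented with human TDP1 were seeded at 400 cells/well in medium containing 20 nM camptothecin, exposed to pin-transferred compounds, and grown at 37 °C for at least 48 hr. Viability was read as ATP luminescence.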
HT1080NT lethal: kills 2HG-producing HT-1080-NT fibrosarcoma cells; HT-1080-NT fibrosarcoma viability, CellTiter-Glo ATP luminescence, 48 h; Potency, µM (highest dose often 46.1 µM), inactives show top-dose activity, negative = less viability, most hits filed as cytotoxic; 360,000 compounds, 1.6% hits; AID 686970;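 also: NT is the 2HG producing partner of a matched IDH1 knockdown line; 0% = DMSO-treated cells and -100% = media-only wells without cells; nearly all actives have a fitted effect of over 55% in size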
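Fibrosarcoma NT cells, 750 per well in 5% FBS RPMI, were exposed to compound for 48 hours. Viability: CellTiter-Glo luminescence.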
KB-V1 MDR tox: kills drug-selected multidrug resistant KB-V1 cells | KB-V1 MDR cells viability, CellTiter-Glo, 72 h | Potency, µM (doses to about 46.1 µM), hits mostly cytotoxic | 400,000 compounds, 3.4% hits; also: nearly all actives have a fitted effect of over 60% in size
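Cells of the MDR subline KB-V1 are plated, dosed with compound at multiple concentrations, and incubated 72 h at 37 degrees C; CellTiter-Glo is then added and luminescence read after 10 min.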
TDP1 cell noCPT: qHTS for Inhibitors of human tyrosyl-DNA phosphodiesterase 1 (TDP1): qHTS in cells in absence of CPT; DT40 Tdp1-/- hTDP1 cells, no CPT, ATP luminescence, 48 h; Potency, µM (doses to about 46.2 µM), inactives show at the highest dose activity change, negative = growth inhibition, actives largely listed as inhibitors; 420,000 compounds, 15% hits; AID 686978, 2013; also: nearly all actives have a fitted effect of over 55% in size
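Stably hTDP1-transfected Tdp1-null chicken DT40 cells were treated with library compounds minus camptothecin and grown for at least 48 hr at 37 °C, after which cellular ATP was quantified by luminescence.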
Starred values were filed as active, the others as inactive; [ ] = dose if it differs, or a comment. This is a sample that favours compounds with a hit; in the whole collection about 19% have one here. Calls follow the shape of the dose curve; as a rule, active = well fitted curve in the direction sought with a large enough effect; inconclusive = small, poorly fitted or top-dose-only effect, or another doubt; inactive = no such curve, though single readings can be large; an effect the other way counts as inactive or inconclusive. Unless noted, % is scaled to controls: 0 for no effect and ±100 for the full control effect; potency is read from the fitted curve at half-maximal effect.

How did CCn1ccnc1CN(C)Cc1cn(-c2ccc(C)cc2)nc1-c1cccc(C)c1 do in these assays?
KB-3-1 tox: inactive; HT1080 IDH1KD tx: 25.9µM*; TDP1 cell CPT: inconclusive; HT1080NT lethal: inconclusive; KB-V1 MDR tox: inactive; TDP1 cell noCPT: -107.8%

How did COCCNC(=O)CCC(=O)N1Cc2cccc(OC)c2Oc2ncccc21 do in these assays?
KB-3-1 tox: inactive; TDP1 cell CPT: 0.6%; KB-V1 MDR tox: inactive; TDP1 cell noCPT: inconclusive

Results for CCCCNCc1cc(Br)c(OCC(=O)NCc2ccccc2)c(OC)c1 ?
KB-3-1 tox: inactive; HT1080 IDH1KD tx: -2.2%; TDP1 cell CPT: -19.0%; HT1080NT lethal: -12.6%; KB-V1 MDR tox: inconclusive; TDP1 cell noCPT: inconclusive

What do the screens show for `COc1ccc(-c2nc3ccccc3s2)cc1NC(=O)COc1cccc(C)c1`?
TDP1 cell CPT: inconclusive; TDP1 cell noCPT: 16.4µM*

Results for O=C(NCCCN1CCOCC1)c1ccc2c(c1)N(Cc1ccc(F)cc1)CCS2 ?
KB-3-1 tox: inactive; HT1080 IDH1KD tx: inconclusive; TDP1 cell CPT: 16.4µM*; HT1080NT lethal: -13.4%; KB-V1 MDR tox: inactive; TDP1 cell noCPT: inconclusive

How did COc1ccc(F)cc1S(=O)(=O)Nc1ccncc1 do in these assays?
KB-3-1 tox: inactive; HT1080 IDH1KD tx: -1.8%; TDP1 cell CPT: 9.9%; HT1080NT lethal: -0.9%; KB-V1 MDR tox: inactive; TDP1 cell noCPT: -18.3%

How did COc1cccc(CC(=O)Nc2ccc(F)c(S(=O)(=O)N3CCOCC3)c2)c1 do in these assays?
KB-3-1 tox: inactive; HT1080 IDH1KD tx: 1.7%; TDP1 cell CPT: -15.5%; HT1080NT lethal: 0.0%; KB-V1 MDR tox: inactive; TDP1 cell noCPT: -4.5%

What do the screens show for `CCOC(=O)c1c(C)oc2c1c(CN1CCN(CCO)CC1)c(O)c1ccccc12`?
KB-3-1 tox: inactive; HT1080 IDH1KD tx: inconclusive; TDP1 cell CPT: inconclusive; HT1080NT lethal: inconclusive; KB-V1 MDR tox: inactive; TDP1 cell noCPT: inconclusive

What do the screens show for `CC1=NN(C(N)=S)C(=O)C1N=Nc1c(Cl)cc([N+](=O)[O-])cc1Cl` (centres undefined)?
KB-3-1 tox: inactive; HT1080 IDH1KD tx: -20.5%; TDP1 cell CPT: inconclusive; HT1080NT lethal: -18.5%; KB-V1 MDR tox: inconclusive; TDP1 cell noCPT: 16.4µM*

What do the screens show for `Cc1cc2nccc(C)c2cc1C`?
KB-3-1 tox: inactive; TDP1 cell CPT: 3.4%; KB-V1 MDR tox: inactive; TDP1 cell noCPT: -2.7%

How did CCOc1ccc(CCNC(=O)c2[nH]c(C)c(C(C)=O)c2CC)cc1OCC do in these assays?
KB-3-1 tox: inactive; HT1080 IDH1KD tx: inconclusive; TDP1 cell CPT: 18.4µM*; HT1080NT lethal: inconclusive; KB-V1 MDR tox: inconclusive; TDP1 cell noCPT: 23.1µM*

What do the screens show for `Fc1cccc(NCc2cccn2-c2nnc(N3CCOCC3)s2)c1`?
KB-3-1 tox: inactive; TDP1 cell CPT: inconclusive; KB-V1 MDR tox: inactive; TDP1 cell noCPT: inconclusive

What do the screens show for `CC(C)=C1C2CCC1C1C(=O)N(NC(=O)COc3ccc(Cl)c(C)c3)C(=O)C21` (centres undefined)?
KB-3-1 tox: inactive; HT1080 IDH1KD tx: -5.7%; TDP1 cell CPT: -18.8%; HT1080NT lethal: 0.1%; KB-V1 MDR tox: inactive; TDP1 cell noCPT: -11.9%

Results for O=C(O)CC(c1cccc([N+](=O)[O-])c1)N1Cc2ccccc2C1=O (centres undefined) ?
KB-3-1 tox: inactive; HT1080 IDH1KD tx: 16.8%; TDP1 cell CPT: -0.5%; HT1080NT lethal: 12.3%; KB-V1 MDR tox: inactive; TDP1 cell noCPT: -1.4%

What do the screens show for `CN(C)N1C(=O)/C(=C/c2ccco2)SC1=Nc1ccccc1`?
KB-3-1 tox: inactive; HT1080 IDH1KD tx: -3.8%; TDP1 cell CPT: -26.4%; HT1080NT lethal: 0.3%; KB-V1 MDR tox: inactive; TDP1 cell noCPT: inconclusive

What do the screens show for `COc1ccc(N=C/C=C2\C=C(c3ccccc3)OC(C)(C)O2)cc1`?
KB-3-1 tox: inactive; HT1080 IDH1KD tx: -22.6%; TDP1 cell CPT: 16.4µM*; HT1080NT lethal: -2.9%; KB-V1 MDR tox: inactive; TDP1 cell noCPT: inconclusive

What do the screens show for `CN(C(=O)c1ccc(N2CCCCC2)c([N+](=O)[O-])c1)C1(C)CCS(=O)(=O)C1` (centres undefined)?
KB-3-1 tox: inactive; HT1080 IDH1KD tx: -4.3%; TDP1 cell CPT: -25.5%; HT1080NT lethal: -0.6%; KB-V1 MDR tox: inconclusive; TDP1 cell noCPT: inconclusive

How did COc1ccc(NC(=O)COc2nsnc2N2CCCCC2)cc1 do in these assays?
KB-3-1 tox: inactive; HT1080 IDH1KD tx: 4.0%; TDP1 cell CPT: 11.6µM*; HT1080NT lethal: -13.2%; KB-V1 MDR tox: inactive; TDP1 cell noCPT: 18.4µM*

What do the screens show for `CC(=O)NC(=S)NNC(=O)C(c1ccccc1)c1ccccc1`?
KB-3-1 tox: inconclusive; HT1080 IDH1KD tx: -21.8%; TDP1 cell CPT: 13µM*; HT1080NT lethal: -0.3%; KB-V1 MDR tox: inactive; TDP1 cell noCPT: 20.6µM*

How did Cc1cccc(C)c1NC(=O)CSc1nc2ncccc2o1 do in these assays?
KB-3-1 tox: inactive; TDP1 cell CPT: 0.3%; KB-V1 MDR tox: inactive; TDP1 cell noCPT: -20.5%

What do the screens show for `C/C(=N\NC(=S)NCCc1ccccc1)c1cccc(Br)c1`?
KB-3-1 tox: inactive; HT1080 IDH1KD tx: 0.0%; TDP1 cell CPT: inconclusive; HT1080NT lethal: -3.1%; KB-V1 MDR tox: inconclusive; TDP1 cell noCPT: inconclusive

What do the screens show for `Cn1cncc1C#Cc1c(C=O)[nH]c2ccccc12`?
KB-3-1 tox: inconclusive; HT1080 IDH1KD tx: inconclusive; TDP1 cell CPT: 5.8µM*; HT1080NT lethal: -16.6%; KB-V1 MDR tox: inconclusive; TDP1 cell noCPT: 10.3µM*
